Rows were chosen to be rich in hits. Some 2.4% of all compounds tested hit in one or more screens of this group.
POLB inh = qHTS Assay for Inhibitors of DNA Polymerase Beta; P06746; Pol beta primer extension/strand displacement, fluorescence kinetic; Potency, µM (highest dose often 114 µM), hits mostly inhibitors; actives 1.3% (n = 340,000)
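10 nM enzyme + cpd, 15 min RT; start with substrate 50 nM final; read 0 min and after 10 min RT. Corrected, normalized data; 4-parameter Hill curve fit.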
TDP1 inh = qHTS Assay for Inhibitors of Tyrosyl-DNA Phosphodiesterase (TDP1); Tyrosyl-DNA phosphodiesterase 1 (Homo sapiens), Q9NUW8; recombinant TDP1, AlphaScreen DNA substrate cleavage; Potency, µM (series often up to 130 µM), most hits filed as inhibitors; actives 0.28% (n = 350,000); AID 485290, 2010; further: nearly all actives have a fitted effect of over 40% in size
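Recombinant E. coli-expressed Tdp1 (1 nM) preincubated with compound 15 min at RT, then 5'-biotin/3'-phosphotyrosine-FITC DNA substrate (15 nM) added for 5 min. AlphaScreen beads (10 ug/ml) added, 10 min RT; tyrosine-FITC cleavage read as signal loss.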
POLH inh = qHTS for Inhibitors of Polymerase Eta; DNA polymerase eta (Homo sapiens), Q9Y253; recombinant Pol eta, fluorescent DNA replication assay; Potency, µM (top dose mostly 114 µM), actives largely listed as inhibitors; actives 1.2% (n = 390,000)
Target sequence (Q9Y253 whole entry, looked up): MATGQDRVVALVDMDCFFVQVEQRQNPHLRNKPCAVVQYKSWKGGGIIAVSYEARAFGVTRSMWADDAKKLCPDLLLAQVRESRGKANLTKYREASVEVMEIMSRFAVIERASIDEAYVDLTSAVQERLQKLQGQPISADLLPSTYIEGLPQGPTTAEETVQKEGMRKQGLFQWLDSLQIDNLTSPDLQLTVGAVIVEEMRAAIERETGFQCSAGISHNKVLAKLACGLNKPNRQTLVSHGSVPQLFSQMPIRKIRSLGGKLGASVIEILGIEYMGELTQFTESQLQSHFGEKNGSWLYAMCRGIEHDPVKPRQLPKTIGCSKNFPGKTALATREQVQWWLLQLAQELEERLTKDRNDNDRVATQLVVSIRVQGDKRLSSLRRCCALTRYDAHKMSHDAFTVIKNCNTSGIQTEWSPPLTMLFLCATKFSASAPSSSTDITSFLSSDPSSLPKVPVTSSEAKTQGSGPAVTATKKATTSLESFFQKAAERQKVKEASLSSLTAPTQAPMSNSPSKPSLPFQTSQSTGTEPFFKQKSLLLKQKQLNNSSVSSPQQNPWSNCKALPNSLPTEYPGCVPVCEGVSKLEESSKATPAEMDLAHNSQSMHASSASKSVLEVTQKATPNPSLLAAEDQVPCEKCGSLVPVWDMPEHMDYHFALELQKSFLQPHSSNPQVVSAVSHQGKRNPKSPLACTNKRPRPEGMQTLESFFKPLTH
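Pol eta (10 nM) was preincubated with compounds for 15 min at room temperature, after which fluorescent replication substrate (50 nM final) was added to start the reaction. Fluorescence was read kinetically at 0 and 10 min.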
FEN1 inhibitor = qHTS Assay for the Inhibitors of Human Flap endonuclease 1 (FEN1); P39748; Recombinant FEN1 flap cleavage, fluorescence, 15 min; Potency, µM (doses to about 114 µM), usual class: inhibitors; actives 0.35% (n = 390,000); AID 588795, 2011; further: nearly all actives have a fitted effect of over 65% in size
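Nuclease activity of 10 nM FEN1 was measured after 15 min of room-temperature exposure to titrated compounds, by adding 50 nM flap substrate and reading plates at 0 and 15 min.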
Pol kappa inh = qHTS for Inhibitors of Polymerase Kappa; DNA polymerase kappa (Homo sapiens), Q9UBT6; purified Pol kappa, fluorescent DNA synthesis assay, 10 min; Potency, µM (highest dose often 107 µM), usual class: inhibitors; actives 0.53% (n = 400,000)
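Kinetic fluorescence readout at 0 and 10 min followed reaction start with substrate at 50 nM final. Beforehand, enzyme (10 nM Pol kappa) stood 15 min with compound at room temperature; buffer-only wells were negative controls.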
Pol iota inh = qHTS for Inhibitors of Polymerase Iota. Potency, µM (titrated, usually from 115 µM), most hits filed as inhibitors. Pol iota fluorescent replication assay, 10 min. AID 588590, 2011. actives 1% (n = 390,000)
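Pol iota at 10 nM preincubated 15 min with compounds at room temperature; reaction started with fluorescent substrate, 50 nM final. Fluorescence read kinetically at 0 and 10 min; buffer-only wells as negative control.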
TbPGK inh = qHTS for inhibitors of Phosphogylcerate Kinase: Hit Validation Screen | actives 79% (n = 500) | TbPGK coupled GAPDH assay, Kinase-Glo luminescence | shares compounds with Pol kappa inh | Potency, µM (series often up to 57.5 µM), usual class: inhibitors | AID 686980, 2013; further: nearly all actives have a fitted effect of over 65% in size
POLI cherry-pick = qHTS for Inhibitors of Polymerase Iota: Confirmatory Assay for Cherry-picked Compounds. shares compounds with Pol kappa inh. Pol iota primer extension, TAMRA/BHQ fluorescence. Potency, µM, hits mostly inhibitors. actives 77% (n = 1,500). AID 720496, 2013
A number is an active result; ! = not active in a repeat; [ ] = dose if it differs, or a comment. The call rests on the fitted dose curve; in most records, active means well fitted curve in the direction sought with a large enough effect; inconclusive means small, poorly fitted or top-dose-only effect, or another doubt; inactive means no such curve, though single readings can be large; an effect the other way counts as inactive or inconclusive.

Results for CC(C(=O)Nc1ccc(C(=O)O)c(O)c1)N1C(=O)/C(=C\c2ccco2)SC1=S (stereo not given) ?
POLB inh: inconclusive; POLH inh: 3.16µM; FEN1 inhibitor: inactive; Pol kappa inh: inactive; Pol iota inh: inconclusive; TbPGK inh: 23.1µM

Results for Cn1c2ccccc2n2c(=O)c(Cl)c(-c3ccccc3)c(C#N)c12 ?
POLB inh: inactive; TDP1 inh: inactive; POLH inh: inactive; FEN1 inhibitor: inactive; Pol kappa inh: inactive; Pol iota inh: inactive

Results for COc1ccc(NC(=O)c2ccc(NC(=O)c3cccs3)cc2)cc1 ?
POLB inh: inactive; POLH inh: inactive; FEN1 inhibitor: inactive; Pol kappa inh: inactive; Pol iota inh: inactive

What do the screens show for `COc1ccc(CCn2c3c(c(=O)[nH]c2=S)CN(Cc2ccccc2)CN3)cc1OC`?
TDP1 inh: inactive; FEN1 inhibitor: inactive; Pol kappa inh: inactive; Pol iota inh: inconclusive

How did Cc1occc1C(=O)O/N=C(\N)c1ccccc1 do in these assays?
POLB inh: inactive; POLH inh: inactive; FEN1 inhibitor: inactive; Pol kappa inh: inactive; Pol iota inh: inactive; TbPGK inh: 18µM

How did CN(C(=O)c1cc(C(=O)N(C)c2ccccc2)cc([N+](=O)[O-])c1)c1ccccc1 do in these assays?
POLB inh: inactive; POLH inh: inactive; FEN1 inhibitor: inactive; Pol kappa inh: inactive; Pol iota inh: inactive

What do the screens show for `N#Cc1c(N)n(-c2ccccc2N)c2nc3ccccc3nc12`?
POLB inh: inactive; TDP1 inh: inactive; POLH inh: inconclusive; FEN1 inhibitor: inconclusive; Pol kappa inh: inactive; Pol iota inh: inactive

What do the screens show for `CC(C)c1ccc(Nc2c(-c3ccsc3)nc3ccc(Cl)cn23)cc1`?
POLB inh: inactive; TDP1 inh: inactive; POLH inh: inactive; FEN1 inhibitor: inactive; Pol kappa inh: inactive; Pol iota inh: inactive

How did Nc1cccc(C(=O)OCC(=O)Nc2cccc3c2C(=O)c2ccccc2C3=O)c1 do in these assays?
POLB inh: inactive; TDP1 inh: inactive; POLH inh: inconclusive; FEN1 inhibitor: inactive; Pol kappa inh: inactive; Pol iota inh: inactive

How did O=C1NN(c2ccccc2)C(=O)/C1=C/c1cccs1 do in these assays?
POLB inh: inconclusive; TDP1 inh: inactive

Results for O=C(O)C1Nc2c(O)cccc2C2C=CCC12 (stereo not given) ?
POLB inh: 1.6µM; POLH inh: 1.3µM; FEN1 inhibitor: 40µM; Pol kappa inh: 10µM; Pol iota inh: inconclusive; TbPGK inh: 3.3µM

How did CCOC(=O)c1c(NC(=O)/C=C\C(=O)O)sc(C)c1-c1ccccc1 do in these assays?
POLB inh: inactive; TDP1 inh: inactive; POLH inh: inactive; FEN1 inhibitor: inactive; Pol kappa inh: inactive; Pol iota inh: inactive

How did Cc1ccc(Cl)cc1NC(=O)Cn1c(=O)c2ccccc2n2nncc12 do in these assays?
POLB inh: inactive; TDP1 inh: inactive; POLH inh: inactive; FEN1 inhibitor: inactive; Pol kappa inh: inactive; Pol iota inh: inactive

How did O=C(Nc1ccccc1C(=O)N1CCCCC1)c1nsc2ccccc12 do in these assays?
POLB inh: inactive; TDP1 inh: inactive; POLH inh: inactive; FEN1 inhibitor: inactive; Pol kappa inh: inactive; Pol iota inh: inactive

Results for O=c1c(OC2OC(CO)C(O)C(O)C2O)c(-c2ccc(O)c(O)c2)oc2cc(O)cc(O)c12 (stereo not given) ?
POLB inh: inactive; TDP1 inh: inactive; POLH inh: inconclusive; FEN1 inhibitor: inconclusive; Pol kappa inh: 17.8µM; Pol iota inh: 25.1µM; TbPGK inh: inconclusive

Results for CN(C)C(=O)CN1C(=O)NC(c2ccccc2)(c2ccccc2)C1=O ?
POLB inh: inactive; TDP1 inh: inactive; POLH inh: inactive; FEN1 inhibitor: inactive; Pol kappa inh: inactive; Pol iota inh: inactive

How did COC(=O)c1nn(-c2ccc3c(c2)CCN3C(C)=O)cc1O do in these assays?
POLB inh: inactive; TDP1 inh: inactive; POLH inh: inactive; FEN1 inhibitor: inactive; Pol kappa inh: inactive; Pol iota inh: inactive; TbPGK inh: 21µM

What do the screens show for `O=C(CCN1C(=O)/C(=C/c2ccc3c(c2)OCO3)SC1=S)Nc1ccc(C(=O)O)cc1`?
POLB inh: inconclusive; POLH inh: inconclusive; FEN1 inhibitor: inconclusive; Pol kappa inh: inactive; Pol iota inh: inconclusive; POLI cherry-pick: 75.2

What do the screens show for `COc1cccc(-c2nc(SCC(=O)N3CCc4ccccc43)c3c(=O)n(C)c(=O)n(C)c3n2)c1`?
POLB inh: inactive; TDP1 inh: inactive; POLH inh: inactive; FEN1 inhibitor: inactive; Pol kappa inh: inactive; Pol iota inh: inactive

How did COc1ccc(S(=O)(=O)Nc2cccc3ccccc23)cc1 do in these assays?
TDP1 inh: inactive; FEN1 inhibitor: inactive; Pol kappa inh: inactive; Pol iota inh: inactive

What do the screens show for `O=C(CCn1cnnn1)Nc1cc(C(F)(F)F)cc(C(F)(F)F)c1`?
POLB inh: inactive; TDP1 inh: inactive; POLH inh: inactive; FEN1 inhibitor: inactive; Pol kappa inh: inactive; Pol iota inh: inactive

What do the screens show for `Cc1occc1C(=O)N/N=C/c1ccc(N(C)C)cc1`?
POLB inh: inactive; TDP1 inh: inactive; POLH inh: inactive; FEN1 inhibitor: inactive; Pol kappa inh: inactive; Pol iota inh: inactive; TbPGK inh: 10µM

What do the screens show for `Cc1ccc2nc(-c3ccccc3)cn2c1`?
POLB inh: inactive; TDP1 inh: inactive; POLH inh: inactive; FEN1 inhibitor: inactive; Pol kappa inh: inactive; Pol iota inh: inactive; TbPGK inh: 11.6µM

Results for Cc1ccc(C2C(C#N)=C(N)SC(N)=C2C#N)cc1 ?
POLB inh: inactive; TDP1 inh: inactive; POLH inh: inactive; FEN1 inhibitor: inactive; Pol kappa inh: inactive; Pol iota inh: inactive

Results for Oc1ccc(C2CNCCc3c2cc(O)c(O)c3Cl)cc1 (stereo not given) ?
POLB inh: inconclusive; TDP1 inh: inactive; POLH inh: inconclusive; FEN1 inhibitor: inactive; Pol kappa inh: inactive; Pol iota inh: 14.1µM!; POLI cherry-pick: inconclusive

How did O=[N+]([O-])c1ccc2nc(SCc3cn4cc(Cl)ccc4n3)[nH]c2c1 do in these assays?
POLB inh: 5.6µM; TDP1 inh: inactive; POLH inh: 50µM; FEN1 inhibitor: inactive; Pol kappa inh: inactive; Pol iota inh: 28µM; POLI cherry-pick: inconclusive
